# Test results published in the supplement of paper PMC10849652.
# About 7,900 targets were measured; listed, in parts, are those with a hit and a random draw of the rest. About 0.6% of all pairs of compound and target were hits. A number with no mark means an inactive call.
# Tests used:
# Test in all cases: log2 fold change, soluble protein after heating vs DMSO (PISA); higher = thermal stabilisation; K562 cells, 10 uM, 30 min; active = over 0.2 and 3.5 SD of the protein, either way, in both replicates (recomputed)
# IRAK-1-4 Inhibitor I = compound: C1COCCN1CCN2C3=CC=CC=C3N=C2NC(=O)C4=CC(=CC=C4)[N+](=O)[O-] [IRAK-1-4 Inhibitor I]
# Outline: (§1)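 K562 cells at 2×10^6 cells/mL were given 10 μM compound for 30 min. Aliquots then went through 3 min of heating across 48°C-58°C, were pooled, and were extracted in PBS with 0.5% NP-40 at 4°C, and the supernatant after 21,000xg for 90 min was quantified by TMTpro 16plex LC-MS/MS with channel sums equalised. Thermal stability relative to control samples, from duplicates, is given as log2 fold change.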
# ibrutinib = compound: C=CC(=O)N1CCC[C@@H](n2nc(-c3ccc(Oc4ccccc4)cc3)c3c(N)ncnc32)C1 [ibrutinib]
# Outline: as §1
# [1] = compound: CC(=O)c1cnc2ccc(-c3cc(Cl)c(O)c(Cl)c3)nc2c1N[C@H]1CC[C@H](CN(C)C)CC1
# Outline: as §1
# ralimetinib = compound: CC(C)(C)Cn1c(N)nc2ccc(-c3[nH]c(C(C)(C)C)nc3-c3ccc(F)cc3)nc21 [ralimetinib]
# Outline: as §1
# [2] = compound: CC(C)(O)CC(=O)NCCn1ccc2ncnc(Nc3ccc(Oc4cccc(C(F)(F)F)c4)c(Cl)c3)c21
# Outline: as §1
# [3] = compound: CC(C)C1=C2N=C(C=C(N2N=C1)NCC3=CC=CC=C3)NCCCCCCN
# Outline: as §1
# [4] = compound: CC(C)C[C@@H](C=O)NC(=O)[C@H](CC(C)C)NC(=O)[C@H](CC(C)C)NC(=O)OCc1ccccc1
# Outline: as §1
# pinometostat = compound: CC(C)N(C[C@H]1O[C@@H](n2cnc3c(N)ncnc32)[C@H](O)[C@@H]1O)[C@H]1C[C@@H](CCc2nc3cc(C(C)(C)C)ccc3[nH]2)C1 [pinometostat]
# Outline: as §1
# [5] = compound: CC1=C(C(CC(=O)N1)C2=CC=C(C=C2)C(F)(F)F)C(=O)NC3=C(C=C4C(=C3)C=NN4)F
# Outline: as §1
# [6] = compound: CC1=C(C2=C(C=C1)C(=O)C3=CC=CC=C3N2CCCN)C
# Outline: as §1
# [7] = compound: CC1=C(C=C(C=C1)NC(=O)C2=CC(=CC=C2)C(C)(C)C#N)NC3=CC4=C(C=C3)N=CN(C4=O)C
# Outline: as §1
# [8] = compound: CC1=C(C=C(C=C1)NC(=O)C2=CC(=CC=C2)N(C)C)NC(=O)C3=CC=C(C=C3)O
# Outline: as §1
# [9] = compound: CC1=CC=C(C=C1)SC2=C3C=C(SC3=CN=C2)C(=O)N
# Outline: as §1
# [10] = compound: CC1=NC(=CC=C1)C2=C(N=C(N2)C(C)(C)C)C3=CC4=NC=CN=C4C=C3
# Outline: as §1
# Nexturastat A = compound: CCCCN(Cc1ccc(C(=O)NO)cc1)C(=O)Nc1ccccc1 [Nexturastat A]
# Outline: as §1
# vemurafenib = compound: CCCS(=O)(=O)Nc1ccc(F)c(C(=O)c2c[nH]c3ncc(-c4ccc(Cl)cc4)cc23)c1F [vemurafenib]
# Outline: as §1
# [11] = compound: CCCS(=O)(=O)Nc1ccc(F)c(C(=O)c2c[nH]c3ncc(Cl)cc23)c1F
# Outline: as §1
# [12] = compound: CCCc1cc(C)[nH]c(=O)c1CNC(=O)c1cc(-c2ccnc(N3CCN(C)CC3)c2)cc2c1cnn2C(C)C
# Outline: as §1
# givinostat = compound: CCN(CC)Cc1ccc2cc(COC(=O)Nc3ccc(C(=O)NO)cc3)ccc2c1 [givinostat]
# Outline: as §1
# barasertib = compound: CCN(CCCOc1ccc2c(Nc3cc(CC(=O)Nc4cccc(F)c4)[nH]n3)ncnc2c1)CCOP(=O)(O)O [barasertib]
# Outline: as §1
# UniProt P15586, sequence (P15586 whole entry, looked up): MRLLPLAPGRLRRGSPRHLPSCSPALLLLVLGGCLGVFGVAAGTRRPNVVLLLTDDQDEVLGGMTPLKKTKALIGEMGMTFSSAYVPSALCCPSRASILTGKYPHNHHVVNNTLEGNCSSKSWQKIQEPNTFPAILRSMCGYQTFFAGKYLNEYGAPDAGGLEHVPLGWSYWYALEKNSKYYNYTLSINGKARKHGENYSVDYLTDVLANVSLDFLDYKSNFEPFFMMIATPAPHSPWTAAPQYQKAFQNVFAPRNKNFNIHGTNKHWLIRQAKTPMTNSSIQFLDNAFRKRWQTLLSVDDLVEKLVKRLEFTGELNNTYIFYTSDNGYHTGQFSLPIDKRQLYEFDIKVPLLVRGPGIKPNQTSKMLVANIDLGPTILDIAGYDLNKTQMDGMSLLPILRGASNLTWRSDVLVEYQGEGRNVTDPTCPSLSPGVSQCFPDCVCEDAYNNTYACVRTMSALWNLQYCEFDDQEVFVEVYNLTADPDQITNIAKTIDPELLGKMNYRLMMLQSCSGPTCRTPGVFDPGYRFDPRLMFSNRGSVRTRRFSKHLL
# UniProt Q9UKN8, sequence (Q9UKN8 whole entry, looked up): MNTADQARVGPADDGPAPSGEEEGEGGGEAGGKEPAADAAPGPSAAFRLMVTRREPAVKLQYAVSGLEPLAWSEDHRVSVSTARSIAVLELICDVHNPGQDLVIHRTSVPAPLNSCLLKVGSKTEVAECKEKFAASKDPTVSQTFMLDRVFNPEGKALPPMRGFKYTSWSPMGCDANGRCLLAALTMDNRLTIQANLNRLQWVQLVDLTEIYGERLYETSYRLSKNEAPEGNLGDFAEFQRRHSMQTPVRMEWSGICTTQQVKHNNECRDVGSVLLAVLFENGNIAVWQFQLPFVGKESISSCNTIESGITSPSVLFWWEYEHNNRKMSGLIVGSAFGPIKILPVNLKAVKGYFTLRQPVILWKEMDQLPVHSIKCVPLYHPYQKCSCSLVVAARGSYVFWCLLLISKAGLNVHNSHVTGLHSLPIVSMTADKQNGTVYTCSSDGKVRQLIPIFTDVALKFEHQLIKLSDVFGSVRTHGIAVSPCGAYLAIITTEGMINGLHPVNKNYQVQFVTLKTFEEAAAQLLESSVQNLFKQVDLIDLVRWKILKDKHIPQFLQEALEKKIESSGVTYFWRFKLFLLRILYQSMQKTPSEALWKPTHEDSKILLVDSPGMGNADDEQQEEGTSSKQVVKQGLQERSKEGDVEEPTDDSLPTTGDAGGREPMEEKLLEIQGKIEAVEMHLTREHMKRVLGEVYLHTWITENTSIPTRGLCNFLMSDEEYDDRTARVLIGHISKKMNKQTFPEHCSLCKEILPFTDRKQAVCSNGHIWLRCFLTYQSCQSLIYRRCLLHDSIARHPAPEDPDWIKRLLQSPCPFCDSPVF
# UniProt Q13547, sequence (Q13547 whole entry, looked up): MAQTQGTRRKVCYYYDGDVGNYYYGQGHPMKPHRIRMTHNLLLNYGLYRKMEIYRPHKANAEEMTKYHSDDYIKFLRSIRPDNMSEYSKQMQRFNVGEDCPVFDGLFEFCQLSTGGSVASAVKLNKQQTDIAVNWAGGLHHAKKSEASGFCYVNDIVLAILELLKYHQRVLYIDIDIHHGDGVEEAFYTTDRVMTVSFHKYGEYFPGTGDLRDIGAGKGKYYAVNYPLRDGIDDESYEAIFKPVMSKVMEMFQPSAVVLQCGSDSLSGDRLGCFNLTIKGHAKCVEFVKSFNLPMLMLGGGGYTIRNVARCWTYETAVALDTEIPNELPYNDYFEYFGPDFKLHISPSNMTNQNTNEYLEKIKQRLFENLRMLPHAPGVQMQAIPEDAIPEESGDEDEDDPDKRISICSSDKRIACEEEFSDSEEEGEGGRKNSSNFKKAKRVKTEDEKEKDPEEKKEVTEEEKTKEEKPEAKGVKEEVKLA
# UniProt Q92917, sequence (Q92917 whole entry, looked up): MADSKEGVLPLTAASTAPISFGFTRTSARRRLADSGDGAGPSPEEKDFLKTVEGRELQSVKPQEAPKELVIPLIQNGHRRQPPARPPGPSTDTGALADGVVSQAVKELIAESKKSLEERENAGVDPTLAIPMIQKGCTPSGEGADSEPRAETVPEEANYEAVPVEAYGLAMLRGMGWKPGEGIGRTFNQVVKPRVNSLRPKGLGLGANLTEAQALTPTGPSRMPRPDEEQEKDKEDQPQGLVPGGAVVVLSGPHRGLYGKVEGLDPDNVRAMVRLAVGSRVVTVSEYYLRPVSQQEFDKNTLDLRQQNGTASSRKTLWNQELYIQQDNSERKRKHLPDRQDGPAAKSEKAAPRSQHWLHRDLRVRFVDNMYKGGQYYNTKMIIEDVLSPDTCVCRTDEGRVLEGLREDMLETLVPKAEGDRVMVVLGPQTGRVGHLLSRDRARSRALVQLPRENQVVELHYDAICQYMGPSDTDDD
# UniProt P30711, sequence (P30711 whole entry, looked up): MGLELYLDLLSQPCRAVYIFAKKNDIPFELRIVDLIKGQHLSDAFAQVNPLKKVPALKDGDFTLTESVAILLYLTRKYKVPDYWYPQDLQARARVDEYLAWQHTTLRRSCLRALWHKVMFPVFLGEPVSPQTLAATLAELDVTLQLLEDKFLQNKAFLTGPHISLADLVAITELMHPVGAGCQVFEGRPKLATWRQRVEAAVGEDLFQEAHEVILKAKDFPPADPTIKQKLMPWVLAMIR
# UniProt O94925, sequence (O94925 whole entry, looked up): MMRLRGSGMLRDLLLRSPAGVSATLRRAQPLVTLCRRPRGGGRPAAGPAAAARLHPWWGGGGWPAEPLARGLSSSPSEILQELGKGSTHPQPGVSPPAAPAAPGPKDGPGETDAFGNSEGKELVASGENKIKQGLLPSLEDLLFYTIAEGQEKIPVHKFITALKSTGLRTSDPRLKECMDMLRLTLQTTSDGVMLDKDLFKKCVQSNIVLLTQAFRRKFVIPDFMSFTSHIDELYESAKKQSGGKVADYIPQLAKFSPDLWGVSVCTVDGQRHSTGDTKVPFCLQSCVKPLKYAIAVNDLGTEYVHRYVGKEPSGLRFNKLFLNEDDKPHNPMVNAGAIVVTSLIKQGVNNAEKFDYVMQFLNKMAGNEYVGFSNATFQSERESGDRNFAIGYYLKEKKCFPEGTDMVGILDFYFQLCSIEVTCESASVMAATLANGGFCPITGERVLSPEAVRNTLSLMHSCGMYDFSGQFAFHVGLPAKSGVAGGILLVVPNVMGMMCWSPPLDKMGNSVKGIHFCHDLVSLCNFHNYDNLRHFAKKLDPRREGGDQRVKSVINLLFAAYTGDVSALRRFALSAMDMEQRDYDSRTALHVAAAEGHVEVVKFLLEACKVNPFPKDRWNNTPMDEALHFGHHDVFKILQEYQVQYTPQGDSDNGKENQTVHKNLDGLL
# UniProt Q92769, sequence (Q92769 whole entry, looked up): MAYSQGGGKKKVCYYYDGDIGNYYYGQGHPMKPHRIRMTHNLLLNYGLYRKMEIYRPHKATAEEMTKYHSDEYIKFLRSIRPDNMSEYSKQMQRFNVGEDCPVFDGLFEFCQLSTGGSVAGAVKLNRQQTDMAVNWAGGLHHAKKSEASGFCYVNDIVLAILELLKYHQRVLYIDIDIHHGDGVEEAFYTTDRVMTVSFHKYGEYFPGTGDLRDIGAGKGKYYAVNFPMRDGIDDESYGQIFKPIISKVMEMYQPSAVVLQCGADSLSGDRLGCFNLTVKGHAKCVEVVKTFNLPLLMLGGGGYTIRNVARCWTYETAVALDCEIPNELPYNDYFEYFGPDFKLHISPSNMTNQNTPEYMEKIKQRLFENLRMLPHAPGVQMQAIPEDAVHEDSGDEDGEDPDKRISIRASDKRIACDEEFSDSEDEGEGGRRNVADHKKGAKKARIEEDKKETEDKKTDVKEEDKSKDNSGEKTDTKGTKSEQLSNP
# UniProt O43427, sequence (O43427 whole entry, looked up): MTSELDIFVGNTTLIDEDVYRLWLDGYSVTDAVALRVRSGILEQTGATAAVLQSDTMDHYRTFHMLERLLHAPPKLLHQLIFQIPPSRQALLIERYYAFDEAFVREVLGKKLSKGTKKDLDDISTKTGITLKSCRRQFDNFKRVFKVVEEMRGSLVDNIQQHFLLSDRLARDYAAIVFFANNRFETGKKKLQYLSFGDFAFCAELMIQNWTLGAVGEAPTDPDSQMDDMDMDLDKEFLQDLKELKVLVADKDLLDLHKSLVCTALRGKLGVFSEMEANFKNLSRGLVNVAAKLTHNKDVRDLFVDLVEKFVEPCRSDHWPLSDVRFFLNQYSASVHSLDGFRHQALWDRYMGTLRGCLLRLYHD
# UniProt Q1KMD3, sequence (Q1KMD3 whole entry, looked up): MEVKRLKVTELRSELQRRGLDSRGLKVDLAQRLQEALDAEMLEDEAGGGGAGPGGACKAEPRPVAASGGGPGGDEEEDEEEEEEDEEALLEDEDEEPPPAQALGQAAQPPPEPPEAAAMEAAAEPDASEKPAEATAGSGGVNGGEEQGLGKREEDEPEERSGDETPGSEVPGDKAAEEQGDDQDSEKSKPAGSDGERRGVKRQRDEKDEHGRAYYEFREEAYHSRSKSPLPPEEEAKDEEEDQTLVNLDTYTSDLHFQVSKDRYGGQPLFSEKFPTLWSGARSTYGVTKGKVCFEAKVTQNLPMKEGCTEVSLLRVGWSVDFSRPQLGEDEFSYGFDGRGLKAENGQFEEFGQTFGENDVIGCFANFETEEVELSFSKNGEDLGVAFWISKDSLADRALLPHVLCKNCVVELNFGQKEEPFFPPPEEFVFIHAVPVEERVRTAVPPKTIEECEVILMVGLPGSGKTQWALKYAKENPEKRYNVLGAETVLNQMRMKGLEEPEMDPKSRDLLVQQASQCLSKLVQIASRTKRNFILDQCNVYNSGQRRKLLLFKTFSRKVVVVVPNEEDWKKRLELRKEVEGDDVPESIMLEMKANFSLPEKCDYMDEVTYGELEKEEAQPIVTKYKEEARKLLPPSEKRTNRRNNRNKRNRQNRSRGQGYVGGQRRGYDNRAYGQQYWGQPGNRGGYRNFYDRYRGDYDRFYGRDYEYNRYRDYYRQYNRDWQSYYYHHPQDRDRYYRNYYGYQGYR
# UniProt Q9H4G4, sequence (Q9H4G4 whole entry, looked up): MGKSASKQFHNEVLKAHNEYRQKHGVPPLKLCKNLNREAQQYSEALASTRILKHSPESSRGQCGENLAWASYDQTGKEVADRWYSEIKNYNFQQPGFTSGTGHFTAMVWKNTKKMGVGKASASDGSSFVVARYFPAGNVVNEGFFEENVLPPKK
Target,log2 fold change (IRAK-1-4 Inhibitor I),log2 fold change (ibrutinib),log2 fold change [1],log2 fold change (ralimetinib),log2 fold change [2],log2 fold change [3],log2 fold change [4],log2 fold change (pinometostat),log2 fold change [5],log2 fold change [6],log2 fold change [7],log2 fold change [8],log2 fold change [9],log2 fold change [10],log2 fold change (Nexturastat A),log2 fold change (vemurafenib),log2 fold change [11],log2 fold change [12],log2 fold change (givinostat),log2 fold change (barasertib)
HNRNPUL2 (UniProt Q1KMD3),-0.033,-0.022,-0.014,-0.033,0.024,0.117,0.054,0.107,-0.009,0.023,0.009,0.008,-0.074,-0.032,0.109,-0.047,-0.027,-0.002,0.047,-0.027
GSTT1 (UniProt P30711),-0.054,0.007,0.009,-0.079,-0.079,0.076,-0.005,-0.124,0.139,0.157,–,-0.004,0.011,0.101,-0.062,0.064,-0.063,0.081,0.009,-0.018
HDAC2 (UniProt Q92769),0,-0.015,-0.046,-0.004,0.01,0.007,-0.04,-0.01,-0.006,0,-0.051,-0.001,0.015,-0.006,0.856 (active),-0.005,0.019,-0.018,–,-0.039
GLS isoform 3 (UniProt O94925),0.011,-0.15,-0.046,-0.19,-0.547 (active),-0.034,-0.04,-0.088,0,-0.068,0.004,-0.119,-0.01,0.167,0.087,0.155,0.236,0.061,0.031,0.061
FIBP (UniProt O43427),0.026,0.019,-0.146,0.041,-0.143,0.018,0.065,0.075,–,-0.039,0.046,-0.009,0.001,0,-0.009,0.03,0.089,0,-0.009,-0.071
GPKOW (UniProt Q92917),-0.016,-0.005,-0.172,-0.08,-0.026,-0.184,0.006,0.047,-0.034,0.056,0.053,-0.033,0.062,0.055,-0.106,0.009,0.07,-0.058,0.084,0.027
GNS (UniProt P15586),0.023,-0.011,0.011,-0.04,0.065,-0.079,0.025,-0.025,-0.017,-0.01,-0.021,0.112,0.044,0.026,-0.03,0.023,-0.005,0.003,0.011,-0.004
FANCI (UniProt Q9NVI1),-0.043,-0.082,-0.148,-0.008,-0.146,-0.377 (active),-0.136,0.006,-0.038,-0.098,0.012,0.018,0.01,0.046,-0.054,0.016,0.087,0.009,0.043,0.029
GTF3C4 (UniProt Q9UKN8),-0.002,0.032,-0.051,-0.045,0.035,0.038,0.035,0,-0.047,-0.041,-0.025,-0.027,0.038,0.008,-0.052,0.032,0.045,0.033,-0.007,0.003
GLIPR2 (UniProt Q9H4G4),0.038,-0.047,-0.01,0.04,0.06,-0.35 (active),0.012,0.03,–,0.061,0.156,-0.152,-0.054,-0.032,0.062,0.092,-0.014,0.028,0.009,0
HEXB (UniProt P07686),0.06,0.004,0.003,-0.068,-0.004,-0.14,0.003,-0.025,-0.015,-0.03,0,0.029,0.028,0.022,-0.078,-0.003,-0.001,-0.019,-0.016,-0.015
HDAC1 (UniProt Q13547),-0.033,-0.052,0.056,0.02,-0.021,-0.009,-0.067,0.03,0.003,0.023,-0.11,-0.039,0.051,0.034,1.45 (active),0.051,0.14,-0.118,–,0.024
